# Measurements from PubChem BioAssay (NCATS).
# Inconclusive results are not listed. A number with no mark means an inactive call. Activity calls are given as the source filed them. Calls come from the whole dose curve; as a rule, active = well fitted inhibition curve with a large enough effect; inconclusive = small, poorly fitted or top-dose-only effect; inactive = flat fitted curve, though single readings scatter.
# Tests used:
# Test in all cases: Cytotoxic Profiling of Annotated Libraries Using Quantitative High-Throughput Screening (AID 1296008); note: nearly all actives have a fitted effect of over 60% in size
# Conditions in all cases: Five cell lines viability, CellTiter-Glo ATP luminescence, 48-72 h; max response: active compounds read low
# [1] = system: CRL-7250
# Procedure, shortened: (§1)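 Compounds were pin-transferred onto cells and incubated 48 or 72 hr at 37 degree Celsius, 95% humidity. CellTiter-Glo was added, plates sat 10 min at room temperature, then ATP-coupled luminescence was imaged as the viability read-out.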
# [2] = system: HEK293
# Procedure, shortened: as §1
# [3] = system: HaCat
# Procedure, shortened: as §1
# [4] = system: KB-3-1
# Procedure, shortened: as §1
# [5] = system: NIH3T3
# Procedure, shortened: as §1
# % is set by controls: 0 for no effect and ±100 for the full control effect; potency is the fitted concentration of half-maximal effect.
Compound,outcome [1],max response [2] [%],max response [3] [%],outcome [4],outcome [5],max response [1] [%],max response [4] [%],Potency [1]
CC(C)=C1CC2C(CCC2(C)O)C(C)(O)CC1=O (stereo not given),inactive,-3.11,-16.7,inactive,inactive,–,–,–
Fc1cccc(CN(C2=NCCN2)c2c(Cl)cccc2Cl)c1,–,-13.5,0.445,–,inactive,-5.57,5.56,–
C/C(=C\C(=O)C(C)C1CCC2C3=C(CCC21C)C1(C)CCC(=O)C(C)(C)C1(O)CC3)C(C)(C)O (stereo not given),–,-15.6,1.49,–,inactive,3.05,-3.74,–
O=C(/C=C/c1ccc(O)cc1)O[C@@H]1C[C@@](O)(C(=O)O)C[C@@H](O)[C@@H]1O,–,-2.92,-16.3,–,inactive,-19.8,5.75,–
O=C(/C=C/c1ccc(O)c(O)c1)O[C@@H]1[C@@H](O)[C@H](OC2CCCCC2O)O[C@H](CO)[C@H]1O (stereo not given in full),–,1.79,2.85,–,inactive,4.08,9.07,–
C=C1CCC2[C@@](C)(C(=O)O)CCC[C@@]2(C)[C@@H]1CCc1ccoc1 (stereo not given in full),–,-0.447,-0.12,–,inactive,-7.76,-3.34,–
CC1OC(O[C@@H]2[C@@H](O)[C@H](OC(=O)[C@]34CCC(C)(C)C[C@H]3C3=CCC5[C@@]6(C)CC[C@H](O[C@@H]7O[C@H](C(=O)O)[C@@H](O)[C@H](O[C@@H]8OC[C@@H](O)[C@H](O)[C@H]8O)[C@H]7O[C@@H]7O[C@H](CO)[C@H](O)[C@H](O)[C@H]7O)[C@@](C)(C=O)C6CC[C@@]5(C)[C@]3(C)C[C@H]4O)O[C@H](C)[C@@H]2OC2OC(C)C(OC3OCC(O)C(O)C3O)C(O)C2O)C(O)C(O)C1O (stereo not given in full),–,-14.3,-4.11,–,inactive,4.06,-3.93,–
CC(=O)O[C@@]1(C)[C@@H]2CC(=C(C)C)C(=O)C[C@@]2(C)CC[C@H]1OC(=O)C1(C)OC1C (stereo not given in full),–,-20.6,0.799,–,inactive,1.92,0.573,–
CC/C=C/C(O)C(O)C1=C(C)C(=O)C2(O1)C(=O)NC(OC)(C(=O)c1ccccc1)C2O (stereo not given),–,2.1,-3.32,inactive,inactive,0.865,–,–
C=C(C(=O)O)[C@@H]1CC[C@@]2(C)CC[C@@H](O)C(=C)C2C1 (stereo not given in full),–,-1.36,-0.0078,–,inactive,4.71,-6.38,–
COc1cc([C@@H](O[C@@H]2O[C@H](CO)[C@@H](O)[C@H](O)[C@H]2O)[C@@H]2CO[C@H](c3ccc(O)c(OC)c3)[C@H]2CO)ccc1O,inactive,2.55,0.823,–,inactive,–,-3.03,–
C=C(C(=O)O)[C@H]1C[C@]2(C)C(=O)CC[C@]23O[C@H]1C[C@@H]3C,–,-7.61,1.8,–,inactive,-1.57,4.05,–
CC(NC(=O)CC(=O)O)C(=O)Nc1ccccc1C(N)=O (stereo not given),–,2.48,-2.92,–,inactive,-2.72,3.19,–
C#CCCCn1cc(-c2cccc3c2N[C@@H](C)CC(=O)N3)cn1,–,-6.8,-14.3,inactive,inactive,–,–,18.4 µM (active)
COC(=O)C[C@@H]1C(C(=O)O)=CO[C@@H](O[C@@H]2O[C@H](CO)[C@@H](O)[C@H](O)[C@H]2O)/C1=C\COC(=O)/C=C/c1ccc(O)c(OC)c1,–,-2.42,-1.38,inactive,inactive,2.29,–,–
CC1=C2C(=O)C=C(CO)C2C2OC(=O)C(CS(=O)(=O)O)C2C(OC(=O)Cc2ccc(O)cc2)C1 (stereo not given),inactive,-5.22,-1.36,–,inactive,–,-6.7,–
O=C(COCC(=O)N1CCN(C(c2ccccc2)c2ccccc2)CC1)Nc1ccc(Cl)cc1C(=O)O,–,4.17,-6.79,inactive,inactive,-11.2,–,–
CC1OC(OC2C(OC3C(O[C@H]4CC[C@@]5(C)C(CC[C@]6(C)C5CC=C5C7CC(C)(C)CC(O)[C@]7(C)CC[C@]56C)C4(C)C)OC(C(=O)O)C(O)C3O)OCC(O)C2O)C(O)C(O)C1O (stereo not given in full),inactive,4.82,-11.3,–,inactive,–,9.21,–
CCCN(CCN1CCN(c2ccccc2OC)CC1)C1CCc2ncsc2C1 (stereo not given),–,0.117,-2.7,inactive,inactive,-14.3,–,–
COc1ccc(O[C@@H]2O[C@H](CO)[C@@H](O)[C@H](O)[C@H]2O)cc1OC,inactive,3.27,-16.7,inactive,inactive,–,–,–
